For 5 molecules, composite z-score and z-score results are on record in PubChem BioAssay.

Calls of active or inactive are those of the source. Unless noted, no rule for the calls is given here.

Assay [1] in a line: compounds binding Alexa647 anti-His antibody – biochemical, small-molecule microarray, 635 nm fluorescence, artefact control for SMM control protein annotation, primary screen (AID 1128).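 Also: score merges feature fluorescence with signal-to-noise for each printed compound spot.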 The settings on record: higher = more signal.
For assay [2], the system named is Human papillomavirus type 1a E7 protein (residues 1-88). The experiment in a line: HPV1a E7 small-molecule binders, primary screen, biochemical, small-molecule microarray, residues 1-88, 635 nm (AID 1129). To be noted: small-molecule microarray binding, fluorescence 635 nm; higher = more signal.
Assay [3] deals with Focal adhesion kinase 1 (Homo sapiens) (UniProt Q05397). Description: PTK2 protein binding on printed compound slides – biochemical, small-molecule microarray, 635/667 nm fluorescence, BSA, DTT, primary screen (AID 1130).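 Also: composite of spot emission at 667 nm and signal to noise over triplicate slides.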 The settings on record: 635 nm fluorescence, higher = more signal.
Focal adhesion kinase 1 (Homo sapiens), sequence (Q05397 whole entry, looked up): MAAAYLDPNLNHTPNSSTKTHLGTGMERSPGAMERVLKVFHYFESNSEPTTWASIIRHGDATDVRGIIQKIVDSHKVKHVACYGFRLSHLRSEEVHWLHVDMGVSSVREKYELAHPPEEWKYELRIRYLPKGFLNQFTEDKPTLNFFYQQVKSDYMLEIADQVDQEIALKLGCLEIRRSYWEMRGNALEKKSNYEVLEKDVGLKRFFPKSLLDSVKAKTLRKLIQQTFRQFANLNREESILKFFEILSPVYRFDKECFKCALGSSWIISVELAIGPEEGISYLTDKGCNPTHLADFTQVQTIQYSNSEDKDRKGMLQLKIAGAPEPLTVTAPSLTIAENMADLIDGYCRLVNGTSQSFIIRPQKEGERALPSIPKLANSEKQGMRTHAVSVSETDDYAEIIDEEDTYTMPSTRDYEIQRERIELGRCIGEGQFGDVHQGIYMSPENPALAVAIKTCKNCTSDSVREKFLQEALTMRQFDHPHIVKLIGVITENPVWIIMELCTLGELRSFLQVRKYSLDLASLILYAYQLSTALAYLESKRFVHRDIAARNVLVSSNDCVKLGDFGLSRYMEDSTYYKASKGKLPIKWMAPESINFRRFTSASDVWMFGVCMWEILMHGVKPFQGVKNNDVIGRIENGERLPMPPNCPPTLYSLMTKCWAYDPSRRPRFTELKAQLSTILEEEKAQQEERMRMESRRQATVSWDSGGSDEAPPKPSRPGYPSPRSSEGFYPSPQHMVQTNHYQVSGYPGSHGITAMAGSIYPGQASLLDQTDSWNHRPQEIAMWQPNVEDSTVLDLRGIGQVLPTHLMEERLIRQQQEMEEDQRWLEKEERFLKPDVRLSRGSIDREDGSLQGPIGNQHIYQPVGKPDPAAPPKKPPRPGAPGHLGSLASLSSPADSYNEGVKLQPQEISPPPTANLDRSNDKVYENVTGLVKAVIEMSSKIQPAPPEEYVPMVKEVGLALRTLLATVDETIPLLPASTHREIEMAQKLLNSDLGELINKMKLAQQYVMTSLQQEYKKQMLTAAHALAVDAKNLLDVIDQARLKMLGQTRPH
The subject of assay [4] is Fibrinogen (Alexa647-labelled). Description: Alexa647-fibrinogen binding to printed small molecules – biochemical, small-molecule microarray, 635/667 nm fluorescence, artefact control for SMM control-protein annotation, profiling panel (AID 1131).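 Also: z-score merges 667 nm fluorescence with per-spot signal-to-noise over triplicate slides.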 The settings on record: fibrinogen-A647 binding fluorescence, higher = more signal.
The target of assay [5] is Follistatin (Homo sapiens) (UniProt P19883). The experiment in a line: FST protein binding to printed compounds – biochemical, small-molecule microarray, 635/667 nm fluorescence, primary screen (AID 1132). The settings on record: 635 nm fluorescence, higher = more signal.
Follistatin (Homo sapiens), sequence (P19883 whole entry, looked up): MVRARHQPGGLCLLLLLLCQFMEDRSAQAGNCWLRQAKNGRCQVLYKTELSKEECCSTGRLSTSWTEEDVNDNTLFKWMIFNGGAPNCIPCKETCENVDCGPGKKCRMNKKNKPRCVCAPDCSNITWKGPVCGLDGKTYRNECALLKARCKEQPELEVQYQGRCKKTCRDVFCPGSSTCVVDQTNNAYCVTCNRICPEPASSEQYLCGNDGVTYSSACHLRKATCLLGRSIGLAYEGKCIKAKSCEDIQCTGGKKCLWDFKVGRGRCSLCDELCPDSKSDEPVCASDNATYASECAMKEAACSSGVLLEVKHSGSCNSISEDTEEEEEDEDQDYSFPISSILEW
Assay [6] deals with Fibroblast growth factor 2 (Homo sapiens) (UniProt P09038). The experiment in a line: basic fibroblast growth factor binding to printed compounds – biochemical, small-molecule microarray, 635/667 nm fluorescence, primary screen (AID 1133). To be noted: FGF2, fluorescence 635/667, higher = more signal.
Fibroblast growth factor 2 (Homo sapiens), sequence (P09038 whole entry, looked up): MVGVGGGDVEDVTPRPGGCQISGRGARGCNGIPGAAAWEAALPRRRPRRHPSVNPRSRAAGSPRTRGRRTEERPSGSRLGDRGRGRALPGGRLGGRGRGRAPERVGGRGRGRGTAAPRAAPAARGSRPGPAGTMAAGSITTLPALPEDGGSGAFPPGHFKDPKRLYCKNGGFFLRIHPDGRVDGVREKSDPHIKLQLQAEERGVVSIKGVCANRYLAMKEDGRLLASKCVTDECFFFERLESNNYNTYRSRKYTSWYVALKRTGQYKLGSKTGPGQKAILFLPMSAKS
A short description of assay [7]: JC-1 mitochondrial potential readout, lung cancer cells – cell-based, A549, JC-1 fluorescence, basal, 24 h, 100 nL, profiling panel (AID 1138).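 Also: A549 lung adenocarcinoma cells under basal conditions with no added stimulus; test concentration not given here.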 The settings on record: higher = more signal.
The subject of another assay is Lefty1. Description: Lefty1 protein binding to printed compounds – biochemical, small-molecule microarray, 635/667 nm fluorescence, primary screen (AID 1139). The settings on record: fluorescence 635/667, higher = more signal.
Assay [8] relates to wheat germ agglutinin (Triticum aestivum), Alexa647-labelled. Description: Alexa647-WGA lectin binding to printed small molecules – biochemical, small-molecule microarray, 635/667 nm fluorescence, artefact control for SMM control-protein annotation, profiling panel (AID 1140).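 Also: score merges 667 nm feature emission with signal to noise over triplicate slides.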 To be noted: WGA-A647 binding, 635 nm fluorescence, higher = more signal.
Assay [9] addresses Luciferin 4-monooxygenase (Photinus pyralis) (UniProt P08659). The experiment in a line: inhibition of purified Photinus pyralis luciferase – biochemical, luminescence, purified enzyme, 2006 set, primary screen (AID 1141).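 Also: cell-free assay with purified firefly luciferase at 100 ng per well in PBS; test concentration not given here.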 To be noted: purified firefly luciferase, SteadyGlo luminescence, 30 min; higher = more signal, called active from +8 up or from −8 down.
The subject of assay [10] is Wnt5a (protein binding on small-molecule microarray). Description: small molecules binding Wnt5a protein – biophysical, small-molecule microarray, 635/667 nm fluorescence, primary screen (AID 1142).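 Also: fluorescence read at 667 nm with signal to noise per printed feature.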 The settings on record: 635 nm fluorescence, higher = more signal.
A short description of assay [11]: ATP-based viability of Huh7 replicon cells – cell-based, CellTiter-Glo luminescence, basal, 48 h, cytotoxicity control for HCV replication inhibitor project, primary screen (AID 1143).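 Also: Huh7 hepatoma cells carrying a hepatitis C replication reporter with no stimulus; test concentration not given here.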 To be noted: higher = more signal, called active from +8 up or from −8 down. A general note: Replicon systems follow genome replication, usually without infectious particles.
Assay [12] in a line: Pseudomonas biofilm growth suppression – PAO1 strain, BacTiter-Glo luminescence, LB-PBS, primary screen (AID 1144). The settings on record: P. aeruginosa PAO1 biofilm, 12 h, higher = more signal.
Assay [13] in a line: basal CRE-LacZ reporter activity in PC12 – cell-based, unstimulated, primary screen (AID 1145). To be noted: no forskolin, luminescence, 4.5 h, higher = more signal, called active from +8 up or from −8 down.
Assay [14] in a line: forskolin-driven CRE-LacZ activity in PC12 – cell-based, CRE-LacZ reporter, forskolin-stimulated, primary screen (AID 1146).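 Also: PC12 cells with 6xCRE LacZ reporter stimulated by forskolin 10 µM; beta-galactosidase reporter signal reflecting CREB driven transcription.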 To be noted: luminescence, 4.5 h, higher = more signal, called active from +8 up or from −8 down.
Assay [15] addresses Streptavidin (Streptomyces avidinii) (UniProt P22629). The experiment in a line: compounds binding control protein streptavidin – biophysical, small-molecule microarray, 635/667 nm fluorescence, artefact control for SMM compound annotation, primary screen (AID 1147).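 Also: signal reflects streptavidin binding to arrayed compounds as a control protein.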 The settings on record: higher = more signal.
Assay [16] in a line: probe aInhba binding on compound microarray – biochemical, small-molecule microarray, 635/667 nm fluorescence, primary screen (AID 1148).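 Also: score merges 667nm spot fluorescence with signal-to-noise for antibody binding to printed compounds.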 To be noted: higher = more signal.
Assay [17] concerns the target Torsin-1A (Homo sapiens) (UniProt O14656). Description: TOR1A wild-type binding on microarray – cell lysate, small-molecule microarray, lysate, 635/667 nm, primary screen (AID 1149). The settings on record: COS7 hTOR1A-WT lysate, 635 nm fluorescence, higher = more signal.
The target is the same in assay [18]. Description: torsin A mutant lysate binding on microarrays – cell lysate, small-molecule microarray, COS7 lysate, 635/667 nm fluorescence, primary screen (AID 1150).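 Also: score pools 667 nm emission and signal to noise measuring lysate protein binding.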 The settings on record: COS7 hTOR1A mutant lysate, 635 nm fluorescence, higher = more signal.
Assay [19] concerns Sonic hedgehog protein (Shh). The experiment in a line: Sonic hedgehog microarray binding compounds – biochemical, small-molecule microarray, 635/667 nm fluorescence, primary screen (AID 1151).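 Also: Shh protein binding to compounds spotted on small-molecule microarray slides; score combines spot fluorescence intensity with signal-to-noise across triplicate slides.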 The settings on record: 635 nm fluorescence, higher = more signal.

Streptavidin (Streptomyces avidinii), sequence (P22629 whole entry, looked up): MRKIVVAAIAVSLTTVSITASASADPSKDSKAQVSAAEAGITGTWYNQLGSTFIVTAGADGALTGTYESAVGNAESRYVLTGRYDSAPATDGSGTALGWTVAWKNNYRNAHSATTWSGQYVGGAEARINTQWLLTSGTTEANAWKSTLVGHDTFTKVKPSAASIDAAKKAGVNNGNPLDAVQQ
Torsin-1A (Homo sapiens), sequence (O14656 whole entry, looked up): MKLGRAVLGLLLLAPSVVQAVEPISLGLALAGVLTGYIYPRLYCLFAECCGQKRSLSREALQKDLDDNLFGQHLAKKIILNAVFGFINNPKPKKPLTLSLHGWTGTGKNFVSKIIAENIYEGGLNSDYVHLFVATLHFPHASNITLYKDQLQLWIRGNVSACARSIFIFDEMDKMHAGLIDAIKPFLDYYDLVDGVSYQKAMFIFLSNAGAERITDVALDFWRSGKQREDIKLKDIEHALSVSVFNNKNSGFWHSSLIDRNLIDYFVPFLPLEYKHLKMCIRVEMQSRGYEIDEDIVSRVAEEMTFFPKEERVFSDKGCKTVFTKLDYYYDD
Luciferin 4-monooxygenase (Photinus pyralis), sequence (P08659 whole entry, looked up): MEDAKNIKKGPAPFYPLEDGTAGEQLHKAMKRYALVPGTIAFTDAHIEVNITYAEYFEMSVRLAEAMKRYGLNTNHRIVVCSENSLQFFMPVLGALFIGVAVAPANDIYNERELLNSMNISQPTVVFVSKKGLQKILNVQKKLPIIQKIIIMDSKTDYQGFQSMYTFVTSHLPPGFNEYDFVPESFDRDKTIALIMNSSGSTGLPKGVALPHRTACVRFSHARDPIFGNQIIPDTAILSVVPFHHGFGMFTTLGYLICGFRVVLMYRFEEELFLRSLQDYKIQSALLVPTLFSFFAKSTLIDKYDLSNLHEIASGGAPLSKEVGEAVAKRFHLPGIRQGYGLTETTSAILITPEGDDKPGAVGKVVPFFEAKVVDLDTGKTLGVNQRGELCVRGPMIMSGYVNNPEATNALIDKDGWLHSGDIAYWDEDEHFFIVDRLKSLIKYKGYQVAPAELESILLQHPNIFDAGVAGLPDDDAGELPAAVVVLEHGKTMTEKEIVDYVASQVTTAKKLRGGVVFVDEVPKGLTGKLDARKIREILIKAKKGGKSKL

With `CCN1C(=O)[C@H]2[C@H]3[C@H](O)[C@H](O)CC(=NOC[C@H]4O[C@H](c5ccccc5)C=C[C@@H]4Oc4ccc(OC)cc4)[C@@H]3CC[C@H]2C1=O`, the composite z-score was -0.157 in [1]; 0.829 in [2]; -0.139 in [3]; 0.894 in assay [4]; 0.74 in assay [5]; 1.01 in assay [6]. Further, the composite z-score in the assay on Lefty1 is 1.19; in assay [8], 0.246; in assay [10], 0.353; in assay [15], 0.29; in assay [16] it was 0.0497; with Torsin-1A (Homo sapiens) [17] it was 0.66. The composite z-score in the assay with Torsin-1A (Homo sapiens) [18] was found to be 0.586; in assay [19], 0.827. The z-score in [7] is 0.385; in [9] it was 0.468 (inactive); in [11], -0.509 (inactive); in assay [12] it was 1.13 (inactive); in [13], 0.843 (inactive); in assay [14], 0.126 (inactive).
`COC(=O)CC=C[C@@H](C)[C@@H](C=NO[C@@H](C)c1cn([C@H](CO)Cc2ccccc2)nn1)NS(=O)(=O)c1ccc(C)cc1`: the composite z-score in assay [1] was 1.56; in assay [2], 0.332; in [3], 0.265; in assay [4], 0.982; in assay [5], 0.95; in assay [6], 0.459. In addition, the composite z-score with Lefty1 is 0.681; in assay [8], 0.0187; in assay [10], 0.062; in assay [15] it was 0.0525; in assay [16] it was 0.0928; in the assay with Torsin-1A (Homo sapiens) [17] it was 0.945. Moreover, the composite z-score stood at 0.997 with Torsin-1A (Homo sapiens) [18] and 0.685 in [19]. Further, the z-score was -0.517 in assay [7]; -1.28 (inactive) in [9]; -0.35 (inactive) in assay [11]; 0.606 (inactive) in [12]; 3.99 (inactive) in [13]; -0.0697 (inactive) in assay [14].
In the case of `CC(CCN1CCc2nc(-c3ccccc3)c(-c3ccccc3)cc2C1)=NOC[C@@H](O)[C@H]1O[C@@H]2OC(C)(C)O[C@@H]2[C@H]1O`, the composite z-score in [1] was 0.107; in assay [2], 0.94; in assay [3] it was 0.182; in [4], 0.925; in assay [5], 0.521; in assay [6], 0.409. Further, the composite z-score was 1.07 with Lefty1; 0.393 in assay [8]; 0.19 in assay [10]; 0.687 in assay [15]; -0.0589 in [16]; 0.648 in the assay with Torsin-1A (Homo sapiens) [17]. In addition, the values for the composite z-score (in the assay with Torsin-1A (Homo sapiens) [18]; in [19]) were 0.587 and 1.09, respectively. In addition, the z-score was 2.07 in [7]; -0.116 (inactive) in [9]; -0.875 (inactive) in assay [11]; 0.306 (inactive) in assay [12]; 2.25 (inactive) in assay [13]; -0.311 (inactive) in [14].
Turning to `CCOC(=O)[C@H](Cc1ccccc1)NC(=O)CCC1CC(OC(=O)NCCc2ccc(F)cc2)CC2(CCCC(COC(=O)NCCc3ccc(Cl)cc3)O2)O1` (stereo not given in full), the composite z-score in assay [1] was found to be 1.03; in assay [2], 1.09; in [3], 0.671; in assay [4] it was 0.832; in assay [5] it was 0.326; in assay [6] it was 0.996. Further, the composite z-score in the assay with Lefty1 is 0.583; in assay [8], 0.105; in [10], 0.108; in assay [15] it was 0.391; in [16], -0.0494; in the assay with Torsin-1A (Homo sapiens) [17] it was 0.371. The values for the composite z-score (in the assay with Torsin-1A (Homo sapiens) [18]; in assay [19]) were 0.837 and 0.726, respectively. The z-score was 0.699 in assay [7]; 0.361 (inactive) in [9]; -0.0147 (inactive) in [11]; -0.288 (inactive) in [12]; -0.526 (inactive) in assay [13]; 0.483 (inactive) in assay [14].
On to `O=C1C[C@@H](O)[C@@H](O)[C@@H]2[C@@H]3C(=O)N(c4cccc(Oc5ccccc5)c4)C(=O)[C@@H]3CC[C@H]12`, for which the composite z-score is -0.0123 in [1]; 0.818 in [2]; -0.031 in assay [3]; 0.345 in assay [4]; 0.505 in [5]; 0.31 in [6]. Moreover, the composite z-score in the assay on Lefty1 was 0.471; in [8], 0.268; in assay [10], 0.114; in [15], 0.0742; in assay [16], -0.183; with Torsin-1A (Homo sapiens) [17] it was 0.162. Moreover, the composite z-score was 0.331 in the assay with Torsin-1A (Homo sapiens) [18] and 0.669 in assay [19]. In addition, the z-score in assay [7] is 1.23; in [9] it was -0.275 (inactive); in assay [11] it was 0.393 (inactive); in assay [12] it was 0.247 (inactive); in assay [13], 2.51 (inactive); in assay [14], 0.287 (inactive).
